High-throughput results from PubChem.
NPR2 activator – human GC-B receptor activators, primary screen, HEK293 GC-B cells, cGMP TR-FRET, EC30 CNP; Atrial natriuretic peptide receptor 2 (Homo sapiens), P20594; 0% at EC30 CNP, 100% saturating CNP; activation, % at 10 µM; 370,000 tested, 0.11% active; AID 1920062, 2024;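 active = activation at 10 µM reaching about 35% in either raw or pattern-adjusted values, limit read from the data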
GC-A act – GC-A stimulated cGMP production enhancers – HEK293 GC-A cells, cGMP TR-FRET, EC30 ANP, primary screen; Atrial natriuretic peptide receptor 1 (Homo sapiens), P16066; 0% at EC30 ANP, 100% saturating ANP; activation, % at 10 µM; 370,000 tested, 0.14% active; AID 1671463, 2021; in the data active = activation above about 40%
Target sequence (P16066 whole entry, looked up): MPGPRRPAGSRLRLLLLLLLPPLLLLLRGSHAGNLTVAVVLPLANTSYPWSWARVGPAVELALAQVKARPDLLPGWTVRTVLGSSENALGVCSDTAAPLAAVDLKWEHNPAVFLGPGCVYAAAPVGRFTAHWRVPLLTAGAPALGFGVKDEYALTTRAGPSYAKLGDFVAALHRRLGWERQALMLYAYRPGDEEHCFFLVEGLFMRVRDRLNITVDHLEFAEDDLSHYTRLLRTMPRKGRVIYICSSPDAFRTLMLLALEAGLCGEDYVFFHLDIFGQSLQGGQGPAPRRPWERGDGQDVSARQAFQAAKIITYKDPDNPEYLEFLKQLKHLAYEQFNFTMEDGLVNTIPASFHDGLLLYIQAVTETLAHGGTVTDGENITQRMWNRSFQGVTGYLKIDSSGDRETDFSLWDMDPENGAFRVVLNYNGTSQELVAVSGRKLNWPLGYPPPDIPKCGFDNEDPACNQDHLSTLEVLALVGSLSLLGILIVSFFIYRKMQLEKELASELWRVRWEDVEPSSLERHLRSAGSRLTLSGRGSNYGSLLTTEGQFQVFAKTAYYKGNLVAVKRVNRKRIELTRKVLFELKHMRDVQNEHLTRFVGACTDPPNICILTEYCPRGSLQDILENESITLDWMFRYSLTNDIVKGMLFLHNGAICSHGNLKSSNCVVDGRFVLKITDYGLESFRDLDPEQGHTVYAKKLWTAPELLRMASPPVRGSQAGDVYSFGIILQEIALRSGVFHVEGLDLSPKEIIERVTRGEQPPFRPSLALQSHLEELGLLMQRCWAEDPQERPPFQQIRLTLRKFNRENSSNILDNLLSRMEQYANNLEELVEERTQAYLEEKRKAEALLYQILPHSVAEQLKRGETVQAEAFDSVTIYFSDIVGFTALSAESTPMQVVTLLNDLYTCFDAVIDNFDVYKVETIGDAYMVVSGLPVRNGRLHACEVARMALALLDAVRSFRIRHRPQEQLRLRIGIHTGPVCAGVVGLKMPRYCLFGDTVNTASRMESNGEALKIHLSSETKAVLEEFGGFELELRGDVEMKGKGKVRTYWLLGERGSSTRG
ADAM10 inh – human ADAM10 inhibitors, primary screen, biochemical, QFRET, HTS | inhibition, % at 7 µM | 370,000 tested, 0.62% active | recombinant ADAM10, EDANS/DABCYL FRET peptide cleavage, 3 h | Disintegrin and metalloproteinase domain-containing protein 10 (Homo sapiens), O14672;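 active = inhibition above a per-campaign cutoff equal to the mean of compounds falling between control-based bounds plus 3 SD, cut at about 20% in these data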;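 note: 0% = DMSO wells while the 100% control is not disclosed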
ADAM17 inh – ADAM17 inhibitors, primary screen, biochemical, QFRET. 370,000 tested, 0.83% active. recombinant ADAM17, EDANS/DABCYL FRET peptide cleavage. inhibition, % at 6.95 µM. Disintegrin and metalloproteinase domain-containing protein 17 (Homo sapiens), P78536;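 active = inhibition above the mean of compounds lying between control limits plus 3 SD, set per campaign, cut at about 8.5% in these data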;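 note: 0% = DMSO-only wells as the low control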
KLK7 zymogen act – proKLK7 zymogen activators, primary screen, biochemical, fluorescence intensity; Kallikrein-7 (Homo sapiens), P49862; activation, % at 7 µM; purified proKLK7, EDANS-DABCYL substrate fluorescence; 100% is mature enzyme control, 0% vehicle; 370,000 tested, 0.9% active;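 active = activation above the mean of all tested compounds plus 3 SD, computed per campaign excluding outliers beyond control limits, cut at about 13% in these data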
ADAM10 confirm – human ADAM10 inhibitors, confirmation, biochemical, QFRET, triplicate | shares compounds with ADAM10 inh | 2,100 tested, 1% active | inhibition, % at 6.95 µM | ADAM10 QFRET peptide cleavage, EDANS fluorescence;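 active = inhibition above about 20% chosen separately for each screening run, limit read from the data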;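 note: 0% = DMSO wells and 100% = marimastat wells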
ADAM17 ctr – ADAM17 inhibitors, counter-screen for ADAM10 exosite inhibitor project, biochemical, QFRET, high throughput; shares compounds with ADAM10 inh; ADAM17 QFRET peptide cleavage, EDANS fluorescence; inhibition, % at 6.95 µM; 2,100 tested, 0.5% active; AID 743214, 2013;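 active = mean triplicate inhibition above the solvent-only control wells' mean plus 3 SD, cut at about 12% in these data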;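 note: 0% = DMSO wells and 100% = marimastat wells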
Active calls of the source: *; . = no result given. This is a sample that favours compounds with a hit; in the whole collection about 2.2% have one here.

SMILES	NPR2 activator	GC-A act	ADAM10 inh	ADAM17 inh	KLK7 zymogen act	ADAM10 confirm	ADAM17 ctr
CCCCCCCCN1C(=O)[C@@H](CC(=O)NCc2ccc(OC)c(OC)c2)C[C@@]2(C(=O)OC)C1=C[C@H](C(C)C)O[C@@H]2C1CC1	5	-6	22*	6	1	12	3
O=[N+]([O-])c1cccc(C2=Nn3c(nnc3-c3ccccc3)SC2)c1	15	18	-3	0	0	.	.
O=C(Nc1ccc([N+](=O)[O-])cc1)N1CCc2ccccc2C1	-6	-4	22*	7	0	-1	0
CCC1(c2ccccc2)NC(=O)N(CC(=O)N(CC(=O)Nc2ccccc2C(F)(F)F)Cc2ccco2)C1=O (stereo not given)	6	1	81*	0	0	0	0
CSCC[C@H](NC(=O)OC(C)(C)C)c1nnc(SCc2cccc(F)c2)o1	7	-1	20*	1	-1	1	0
COc1cc(Nc2cc(C)n(-c3ccc(Cl)c(OC)c3)c(=O)c2)ccc1Cl	0	11	-144	-52	-11	.	.
CN(Cc1cn(CC2CCCCC2)nn1)S(=O)(=O)c1ccccc1Br	2	2	0	-3	0	.	.
COc1cc(NC(=O)C/C(C)=N/NC(=O)c2cccs2)c(OC)cc1Cl	-6	-8	28*	15*	0	0	1
COc1ccc2c(c(-c3ccccc3)cn2C)c1-c1ccccc1	-3	-7	-35	-10	-2	.	.
CCNS(=O)(=O)c1ccc(CCC(=O)Nc2cc(Cl)ccc2Oc2ccccc2)cc1	-4	-5	21*	6	0	4	2
Cc1cccc(C(=O)NC(=S)N2CCN(C(=S)NC(=O)c3cccc(C)c3)CC2)c1	0	2	24*	3	0	1	0
CCc1nnn2c1Cn1c3ccccc3c(=O)n1[C@@H](C)C2	1	-3	-293	-76	2	.	.
NNc1nc(-c2ccccc2)nc(-c2ccccc2)c1Br	-6	-17	21*	7	-1	3	1
COc1ccc(NC(=O)c2ccc(-c3ccc(OC)cc3)s2)cc1	-1	-1	-21	-4	0	.	.
COc1cc(/C=N/NC(=S)NCc2ccccc2)ccc1OCC#N	-1	5	6	4	-1	.	.
OC(c1ccccc1)(c1nc(/C=C/c2ccccc2)cs1)C(F)(F)F (stereo not given)	0	6	21*	7	0	8	3
COc1ccc2[nH]c3c(c2c1)CCN[C@]31C(=O)N(Cc2ccccc2)c2ccccc21	6	2	-1	-4	0	.	.
CC(C)NC(=O)CC(c1ccccc1)c1cc(Br)ccc1O (stereo not given)	-18	-33	.	.	.	.	.
COc1cccc(-n2c(SCC(N)=O)nc3c([nH]c4ccccc43)c2=O)c1	2	-6	-32	-10	0	.	.
COC(=O)CCC(NS(=O)(=O)OCC(Cl)(Cl)Cl)c1ccccc1 (stereo not given)	2	-1	2	-3	0	.	.
COc1ccc2c(c1)[C@H]1[C@H](CO2)[C@H](c2ccccc2)[C@]2(C)C(=O)Nc3ccc(C)cc3C(=O)N12	-3	-9	28*	0	-2	10	3
CC(C)CC(COCc1ccc(C(F)(F)F)cc1)N1CCN(C(=O)c2ccc(C(F)(F)F)cc2)CCC1=O (stereo not given)	0	-4	27*	7	0	0	1
C#Cc1ccc([C@@H]2C=C(C(=O)N3CCN(Cc4ccccc4)CC3)O[C@H](OCC)[C@H]2CCCO)cc1	-1	-2	24*	4	0	3	1
O=C(NN1C(=O)C2C(c3ccccc3)C=CC(c3ccccc3)C2C1=O)c1cccc(Br)c1 (stereo not given)	4	5	21*	8	0	10	5
COc1ccc(CC(=O)N/N=C/c2cccn2-c2ccc([N+](=O)[O-])cc2)cc1OC	4	6	21*	8	-1	0	0
SMILES	NPR2 activator	GC-A act	ADAM10 inh	ADAM17 inh	KLK7 zymogen act	ADAM10 confirm	ADAM17 ctr
C[C@@H]1CCCCO[C@@H](CN(C)C(=O)Nc2ccc(C(F)(F)F)cc2)[C@@H](C)CN([C@H](C)CO)C(=O)c2cc(NS(=O)(=O)c3ccc(Cl)cc3)ccc2O1	5	-1	45*	16*	0	9	1
CC(Nc1ccc(Cl)cc1)c1cc(Cl)ccc1O (stereo not given)	-22	-23	23*	8	0	3	1
c1ccc2c(N3CCCCC3)nc(N3CCCC3)nc2c1	7	7	-17	-8	-2	.	.
COc1ccc(C(=O)COC(=O)/C=C/c2ccc(S(=O)(=O)Nc3cccc(S(N)(=O)=O)c3)cc2)cc1	0	-1	21*	6	0	0	0
COc1ccc(CC2CCN(c3ncnc4sccc34)CC2)cc1	0	-1	4	0	.	.	.
O=c1c2cc3cccnc3nc2ncn1Cc1cccs1	-5	-5	-126	-43	4	.	.
CCOC(=O)[C@@]12CCCC3=C1N(CCC3)C(=O)[C@H]2CC(=O)NCCC(C)C	-4	2	-4	-5	0	.	.
O=C(CN1C(=O)C2CCCCN2C(=O)c2ccccc21)N1CCCC1 (stereo not given)	11	1	-10	-2	0	.	.
